Test results published in PubChem BioAssay (NCATS).
“And” between values parts separate entries of the source, which are not always exact repeats. Equal values may be shown once. Results filed as inconclusive are left out. Some structures have more than one record in an assay (separate samples or runs), and their calls can disagree. The source made the active and inactive calls. Unless noted, calls come from the whole dose curve; as a rule, active = well fitted curve in the direction sought with a large enough effect; inconclusive = small, poorly fitted or top-dose-only effect, or another doubt; inactive = no such curve, though single readings can be large; an effect the other way counts as inactive or inconclusive.

Legend:
[1] = MultiTox-Fluor Cytotoxicity Assay - LYMP1-001 - Dead Cells (AID 946); conditions: LYMP1-001 lymphoblastoid cells, dead-cell protease fluorescence; series mostly up to 92.2 µM; note: potency is the fitted concentration of half-maximal effect
Method in brief: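 In this qHTS, 15 uM tetraoctylammonium bromide defined 100% and DMSO defined basal activity. Lymphoblastoid cells (LYMP1-001, 2500 per well) received compound for 16 hr at 37 C before a fluorogenic dead-cell substrate readout at 485/520 nm.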

[2] = Cell Viability - LYMP2-009 (AID 968); conditions: LYMP2-009 lymphoblastoid cell viability; series mostly up to 92.2 µM;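 note: cells exposed to compound for 24 h at 37 °C; nearly all actives have a fitted effect of over 55% in size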; note: potency is the fitted concentration of half-maximal effect
[3] = Cell Viability - LYMP2-011 (AID 969); conditions: LYMP2-011 lymphoblastoid cells viability; series mostly up to 92.2 µM;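 note: cells exposed to compound for 24 hours; nearly all actives have a fitted effect of over 60% in size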; note: potency is the fitted concentration of half-maximal effect
Method in brief: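 2500 cells/well, 5 hr 37 C; compound added, 24 hr 37 C; CellTiter-Glo 30 min RT; luminescence. qHTS concentration-response, Hill-equation AC50. Tetraoctylammonium bromide positive control.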

[4] = Cell Viability - LYMP2-007 (AID 979); conditions: LYMP2-007 lymphoblastoid cell viability; series mostly up to 92.2 µM;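 note: cells exposed to compound for 24 h before reading; nearly all actives have a fitted effect of over 60% in size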; note: potency is the fitted concentration of half-maximal effect
Method in brief: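 Luminescent ATP signal (CellTiter-Glo) serves as the viability read-out after 24 hr compound treatment of lymphoblastoid cells in complete medium at 37 C. Concentration-response data were fitted to the Hill equation to give AC50 values.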

[5] = Cell Viability - LYMP2-008 (AID 980); conditions: LYMP2-008 lymphoblastoid cell viability, qHTS; series mostly up to 92.2 µM; note: nearly all actives have a fitted effect of over 60% in size; note: potency is the fitted concentration of half-maximal effect
Method in brief: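 qHTS, human lymphoblastoid line, 2500 cells/well; 5 hr preincubation, 24 hr compound, 37 C. CellTiter-Glo ATP luminescence. AC50 via Hill equation. Tetraoctylammonium bromide positive control.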

[6] = target: Bile acid receptor (Homo sapiens) (UniProt Q96RI1); assay: qHTS assay for small molecule antagonists of farnesoid X receptor signaling (AID 588526; calls by dose curve); conditions: HEK293T FXR-UAS-bla, beta-lactamase ratio, antagonist mode; series mostly up to 76.7 µM
Method in brief: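 Antagonist mode: titrated compounds tested against chenodeoxycholic acid stimulation (normalized to 50 uM CDCA and DMSO) in GeneBLAzer HEK293T cells for 16 h. Beta-lactamase read by CCF4 fluorescence; IC50 from Hill fits.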

[7] = target: Glucocorticoid receptor (Homo sapiens) (UniProt P04150); assay: qHTS assay for small molecule antagonists of glucocorticoid receptor signaling (AID 588533; active = well fitted inhibition curve with a large enough effect in the signal ratio, with a control signal flat, not every such curve was filed as active; the % refers to the signal ratio; note: potency is the fitted concentration of half-maximal effect); conditions: HeLa MMTV-bla, GRE beta-lactamase ratio, antagonist mode, 18 h; series mostly up to 76.8 µM
Method in brief: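 Antagonist-mode qHTS: compound titrations added to GRE-bla HeLa cells, then dexamethasone 2 nM final; 18 h, 37 C. CCF4 FRET fluorescence normalized to dexamethasone and DMSO; IC50 from Hill fit.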

[8] = target: Vitamin D3 receptor (Homo sapiens) (UniProt P11473); assay: qHTS assay for small molecule antagonists of vitamin D receptor signaling (AID 588541; calls by dose curve; note: potency is the fitted concentration of half-maximal effect); conditions: HEK293T VDR-UAS-bla, beta-lactamase ratio, antagonist mode; series mostly up to 76.7 µM
Method in brief: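 VDR-UAS-bla HEK293T cells in 2% charcoal-stripped FBS were stimulated with 1-alpha,25-dihydroxyvitamin D3 (3 nM final) plus compound for 16 h at 37 C. The beta-lactamase CCF4 readout was normalized to 50 nM agonist and DMSO, and Hill fits gave IC50.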

[9] = target: Voltage-gated inwardly rectifying potassium channel KCNH2 (Homo sapiens) (UniProt Q12809); assay: qHTS Assay for Small Molecule Inhibitors of the Human hERG Channel Activity (AID 588834); conditions: U2OS BacMam hERG, FluxOR thallium flux fluorescence; series mostly up to 92.2 µM;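 note: top concentration of the series differs between compounds; lower thallium flux fluorescence means stronger hERG block; nearly all actives have a fitted effect of over 50% in size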
Method in brief: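 Blockade is seen as reduced FluxOR thallium-flux fluorescence in U2OS cells expressing hERG from a BacMam construct, in Opti-MEM with 2% FCS. Concentration-response data fitted to the Hill equation for AC50.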

[10] = Cell Viability - Hek293 (AID 427;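 active = compounds whose dose-response curve shows a full or clear partial loss of cell viability, called from curve shape rather than a numeric limit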;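 note: potency is the fitted concentration of half-maximal effect; cells exposed to compound for 40 hours at 37 °C before reading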); conditions: qHTS
Method in brief: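 AC50 values derive from Hill-modelled concentration-response of ATP-based luminescence, normalized between DMSO-only and 100 uM tamoxifen controls. Cells were exposed in complete culture medium for 40 hr at 37 °C before detection.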

[11] = Cell Viability - SK-N-SH (AID 435; calls by dose curve;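 note: potency is the fitted concentration of half-maximal effect; compound exposure lasted 40 h at 37 °C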); conditions: SK-N-SH neuroblastoma cell viability qHTS
Method in brief: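 Human neuroblastoma line, 40 h exposure at 37 °C, ATP quantified via luciferase luminescence; DMSO and 100 uM tamoxifen define 0 and 100% inhibition for AC50 fitting.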

[12] = Cell Viability - LYMP1-002 - Assay at 40 hr (AID 994); conditions: LYMP1-002 lymphoblastoid cell viability; series mostly up to 92.2 µM; note: nearly all actives have a fitted effect of over 60% in size
Method in brief: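 Luminescent ATP signal served as the viability readout, with decreases taken as toxicity. Cells were treated with compounds across a concentration range for 40 hours at 37 C, and AC50 values came from standard Hill modeling.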

[13] = target: Vitamin D3 receptor (Homo sapiens) (UniProt P11473); assay: qHTS assay for small molecule agonists of vitamin D receptor signaling (AID 588543; calls by dose curve); conditions: HEK293T VDR-UAS-bla, beta-lactamase ratio, 16 h; series mostly up to 76.8 µM
Method in brief: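 Measured: β-lactamase reporter activity (CCF4, 405 nm excitation, 460/530 nm emission) in HEK293T VDR-UAS-bla cells after 16 h compound exposure at 37 °C. Normalization against 50 nM 1α,25-dihydroxyvitamin D3 and DMSO; Hill-fit EC50.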

[14] = Cell Viability - LYMP2-023 (AID 975); conditions: LYMP2-023 lymphoblastoid cell viability; series mostly up to 92.2 µM;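 note: cellular ATP measured by luciferase luminescence as viability proxy; cells exposed to compound for 24 hours at 37 °C; nearly all actives have a fitted effect of over 55% in size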
Method in brief: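 2500 cells/well, 5 hr 37 C; cpd 24 hr 37 C; CellTiter-Glo, 30 min RT; luminescence. qHTS conc-response, Hill fit -> AC50. Pos ctrl tetraoctylammonium bromide.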

[15] = target: Estrogen receptor (Homo sapiens) (UniProt P03372); assay: qHTS assay for small molecule agonists of estrogen receptor alpha signaling (AID 588514; calls by dose curve; note: nearly all actives have a fitted effect of over 70% in size; note: potency is the fitted concentration of half-maximal effect); conditions: ER-alpha-UAS-bla HEK293, beta-lactamase ratio, 18 h; series mostly up to 76.8 µM
Method in brief: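 Cells were plated at 5000/well, incubated 4 hrs at 37 C, dosed with compound titration series, incubated 18 hrs at 37 C, loaded with CCF4 dye for 2 hrs at RT, then fluorescence was read.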

[16] = target: Tumor necrosis factor (Homo sapiens) (UniProt P01375); assay: qHTS assay to identify small molecules that stimulate Tumor Necrosis Factor-alpha (TNF-alpha) secretion (AID 651757; active = well fitted curve in the direction sought with a large enough effect in the signal ratio; the % refers to the signal ratio); conditions: Human cells, HTRF 665/615 ratio; series mostly up to 92.2 µM
Method in brief: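 Read-out is HTRF, a TR-FRET sandwich of cryptate- and XL665-labeled anti-TNF-alpha antibodies detecting cytokine secreted by THP-1 cells. Cells had been incubated with test compounds at 37 C for 17 hrs beforehand.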

[17] = Cell Viability - LYMP2-025 (AID 976); conditions: LYMP2-025 lymphoblastoid cell viability; series mostly up to 92.2 µM;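 note: cells exposed to compound for 24 h at 37 °C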; note: potency is the fitted concentration of half-maximal effect
Method in brief: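 Seed 2500 LYMP2-025 cells/well; 5 hr at 37 C; add compound; 24 hr at 37 C; add CellTiter-Glo; 30 min RT; read luminescence. AC50 from Hill-modelled concentration-response.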

[18] = Cell Viability - LYMP2-014 (AID 983); conditions: LYMP2-014 lymphoblastoid cells, viability qHTS; series mostly up to 92.2 µM;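 note: cells exposed to compound for 24 h at 37 °C; nearly all actives have a fitted effect of over 50% in size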; note: potency is the fitted concentration of half-maximal effect
Method in brief: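 Luminescent ATP signal (CellTiter-Glo, 30 min at room temperature) serves as the viability read-out after 24 hr compound exposure at 37 C. Cells were seeded at 2500 per well and settled 5 hr beforehand.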

Measured: Potency

Chain of Tumor necrosis factor (Homo sapiens) (P01375 whole entry, looked up): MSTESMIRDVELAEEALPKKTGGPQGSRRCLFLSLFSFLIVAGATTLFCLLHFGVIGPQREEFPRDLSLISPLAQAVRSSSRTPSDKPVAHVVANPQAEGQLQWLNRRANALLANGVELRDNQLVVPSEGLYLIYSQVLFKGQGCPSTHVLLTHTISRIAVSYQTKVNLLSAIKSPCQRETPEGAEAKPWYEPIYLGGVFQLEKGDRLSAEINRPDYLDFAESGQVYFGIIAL
Chain of Vitamin D3 receptor (Homo sapiens) (P11473 whole entry, looked up): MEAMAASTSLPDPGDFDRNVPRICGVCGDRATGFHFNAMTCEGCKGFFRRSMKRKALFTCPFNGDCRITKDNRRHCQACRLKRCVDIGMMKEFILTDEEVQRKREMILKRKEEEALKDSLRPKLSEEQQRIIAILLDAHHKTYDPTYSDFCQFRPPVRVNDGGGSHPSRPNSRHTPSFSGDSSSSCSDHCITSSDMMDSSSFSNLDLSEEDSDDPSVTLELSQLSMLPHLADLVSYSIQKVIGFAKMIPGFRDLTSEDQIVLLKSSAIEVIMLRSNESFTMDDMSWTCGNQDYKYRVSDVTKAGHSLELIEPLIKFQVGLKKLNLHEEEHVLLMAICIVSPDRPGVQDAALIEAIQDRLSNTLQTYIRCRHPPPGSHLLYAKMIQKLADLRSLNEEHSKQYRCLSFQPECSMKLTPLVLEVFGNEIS
Chain of Glucocorticoid receptor (Homo sapiens) (P04150 whole entry, looked up): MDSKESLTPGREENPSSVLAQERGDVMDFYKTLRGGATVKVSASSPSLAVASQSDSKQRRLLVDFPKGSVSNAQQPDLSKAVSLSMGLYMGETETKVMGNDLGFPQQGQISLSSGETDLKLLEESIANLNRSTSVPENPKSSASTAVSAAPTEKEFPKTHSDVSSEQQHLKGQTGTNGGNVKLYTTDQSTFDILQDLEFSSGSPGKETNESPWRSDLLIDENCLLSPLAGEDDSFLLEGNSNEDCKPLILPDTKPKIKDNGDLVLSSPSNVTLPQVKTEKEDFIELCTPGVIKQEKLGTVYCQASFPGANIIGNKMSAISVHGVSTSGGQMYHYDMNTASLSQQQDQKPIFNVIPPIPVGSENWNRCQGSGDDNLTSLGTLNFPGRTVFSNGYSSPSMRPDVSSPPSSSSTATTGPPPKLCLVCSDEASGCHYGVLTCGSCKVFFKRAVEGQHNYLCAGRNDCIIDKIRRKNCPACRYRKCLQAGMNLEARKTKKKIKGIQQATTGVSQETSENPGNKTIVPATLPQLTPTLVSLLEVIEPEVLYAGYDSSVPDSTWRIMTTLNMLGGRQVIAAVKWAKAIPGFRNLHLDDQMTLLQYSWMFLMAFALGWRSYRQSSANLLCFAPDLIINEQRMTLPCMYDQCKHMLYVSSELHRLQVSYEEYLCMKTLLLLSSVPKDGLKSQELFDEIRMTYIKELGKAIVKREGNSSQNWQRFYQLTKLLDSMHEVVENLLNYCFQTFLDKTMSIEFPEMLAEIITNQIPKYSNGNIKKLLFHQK
Chain of Estrogen receptor (Homo sapiens) (P03372 whole entry, looked up): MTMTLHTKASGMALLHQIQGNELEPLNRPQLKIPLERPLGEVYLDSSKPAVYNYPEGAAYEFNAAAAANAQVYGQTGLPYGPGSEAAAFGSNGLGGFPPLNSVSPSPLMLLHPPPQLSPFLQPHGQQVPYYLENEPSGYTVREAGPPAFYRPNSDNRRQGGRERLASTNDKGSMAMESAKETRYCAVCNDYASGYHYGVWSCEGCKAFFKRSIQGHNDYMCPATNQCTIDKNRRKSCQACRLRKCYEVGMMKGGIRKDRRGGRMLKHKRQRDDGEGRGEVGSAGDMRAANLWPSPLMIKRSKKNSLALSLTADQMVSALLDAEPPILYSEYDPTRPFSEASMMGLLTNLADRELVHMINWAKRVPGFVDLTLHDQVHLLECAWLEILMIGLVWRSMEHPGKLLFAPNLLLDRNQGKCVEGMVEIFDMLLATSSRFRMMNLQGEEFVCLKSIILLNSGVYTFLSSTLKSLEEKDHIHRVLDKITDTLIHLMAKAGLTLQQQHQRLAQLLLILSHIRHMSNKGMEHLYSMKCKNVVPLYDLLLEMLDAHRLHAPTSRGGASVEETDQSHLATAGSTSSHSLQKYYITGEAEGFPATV
Chain of Bile acid receptor (Homo sapiens) (Q96RI1 whole entry, looked up): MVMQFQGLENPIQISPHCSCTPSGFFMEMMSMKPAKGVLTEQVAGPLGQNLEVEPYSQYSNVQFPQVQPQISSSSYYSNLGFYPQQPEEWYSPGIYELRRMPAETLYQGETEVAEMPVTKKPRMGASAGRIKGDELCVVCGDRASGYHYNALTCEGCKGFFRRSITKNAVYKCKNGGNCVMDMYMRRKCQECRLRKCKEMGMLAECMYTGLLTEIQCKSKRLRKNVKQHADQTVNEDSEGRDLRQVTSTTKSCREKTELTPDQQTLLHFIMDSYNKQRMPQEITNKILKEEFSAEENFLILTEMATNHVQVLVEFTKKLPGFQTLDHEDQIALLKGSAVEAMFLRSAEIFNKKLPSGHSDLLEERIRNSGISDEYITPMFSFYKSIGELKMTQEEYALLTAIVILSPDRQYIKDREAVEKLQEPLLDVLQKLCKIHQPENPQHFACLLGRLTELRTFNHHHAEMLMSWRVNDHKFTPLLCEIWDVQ
Chain of Voltage-gated inwardly rectifying potassium channel KCNH2 (Homo sapiens) (Q12809 whole entry, looked up): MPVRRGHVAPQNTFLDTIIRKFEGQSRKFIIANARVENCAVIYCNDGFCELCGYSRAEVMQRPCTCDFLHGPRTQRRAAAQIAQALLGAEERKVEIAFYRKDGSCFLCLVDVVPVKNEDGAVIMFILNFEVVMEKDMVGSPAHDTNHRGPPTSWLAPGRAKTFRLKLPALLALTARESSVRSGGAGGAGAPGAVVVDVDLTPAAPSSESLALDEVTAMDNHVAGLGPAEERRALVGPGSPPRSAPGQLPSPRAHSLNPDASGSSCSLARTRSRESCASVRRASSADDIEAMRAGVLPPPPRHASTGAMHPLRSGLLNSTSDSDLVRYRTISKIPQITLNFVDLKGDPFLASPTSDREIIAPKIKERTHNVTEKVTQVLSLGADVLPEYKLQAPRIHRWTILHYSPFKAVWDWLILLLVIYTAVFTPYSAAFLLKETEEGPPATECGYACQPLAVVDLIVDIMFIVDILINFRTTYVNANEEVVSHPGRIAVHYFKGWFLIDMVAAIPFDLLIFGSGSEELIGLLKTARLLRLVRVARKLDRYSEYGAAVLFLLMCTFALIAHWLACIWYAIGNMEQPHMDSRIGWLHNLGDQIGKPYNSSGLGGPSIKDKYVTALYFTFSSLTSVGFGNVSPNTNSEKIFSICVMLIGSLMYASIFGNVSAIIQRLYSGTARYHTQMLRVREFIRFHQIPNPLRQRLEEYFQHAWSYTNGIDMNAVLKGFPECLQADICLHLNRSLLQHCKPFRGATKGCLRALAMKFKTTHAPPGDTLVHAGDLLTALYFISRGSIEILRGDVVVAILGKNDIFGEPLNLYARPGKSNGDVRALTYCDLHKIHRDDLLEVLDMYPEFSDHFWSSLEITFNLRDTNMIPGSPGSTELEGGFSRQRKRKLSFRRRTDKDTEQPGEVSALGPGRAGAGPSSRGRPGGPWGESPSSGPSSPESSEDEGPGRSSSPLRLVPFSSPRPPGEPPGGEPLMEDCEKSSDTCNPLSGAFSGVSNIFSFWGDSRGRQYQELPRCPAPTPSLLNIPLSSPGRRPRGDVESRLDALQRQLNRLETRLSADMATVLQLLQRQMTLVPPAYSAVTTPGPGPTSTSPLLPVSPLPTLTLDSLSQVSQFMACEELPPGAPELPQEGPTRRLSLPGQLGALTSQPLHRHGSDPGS

CC(=O)CC(=O)Nc1ccccc1
inactive: [1] | [2] | [3] | [4] | [5] | [6] | [7] | [8] | [9]

Cc1ccc(N)cc1[N+](=O)[O-]
inactive: [10] > 92 µM | [11] > 92 µM | [1] | [4] | [12] | [7] | [8] | [13]

CC(=O)c1ccc(Cl)c(Cl)c1Cl
inactive: [10] > 92 µM | [11] > 92 µM | [2] | [3] | [14] | [4] | [5] | [15] | [7] | [8] | [16]

Cc1cc2nc(N)sc2cc1C
inactive: [10] > 92 µM | [11] > 92 µM | [1] | [3] | [17] | [12] | [6] | [8] | [13] | [16]

C=Cc1cccc(C)c1
inactive: [10] > 92 µM | [11] > 92 µM | [1] | [3] | [14] | [17] | [5] | [18] | [12] | [15] | [7]

c1ccc(CSCc2ccccc2)cc1
inactive: [2] | [14] | [17] | [18] | [7] | [16]

Cc1c2ccccc2c(C)c2c1ccc1ccccc12
inactive: [2] | [14] | [17] | [18] | [6] | [16]
active: [15] 4.47 µM and 15.8 µM

Brc1cc(Br)c(Oc2cc(Br)c(Br)cc2Br)cc1Br
inactive: [2] | [3] | [14] | [17] | [4] | [5] | [18] | [12]

Cc1c(N)cccc1Cl
inactive: [3] | [14] | [4] | [15] | [6] | [7] | [8] | [9] | [16]

C=CC(=O)OCCCCCCOC(=O)C=C
active: [2] 39.8 µM | [17] 50.1 µM | [4] 39.8 µM | [5] 50.1 µM | [18] 50.1 µM
31.6 µM (active) and inactive: [8]
inactive: [6] | [9]
39.8 µM (active) and inactive: [7]

OCC(CBr)(CBr)CBr
inactive: [1] | [2] | [3] | [14] | [17] | [4] | [5] | [18] | [12] | [15] | [9] | [16]

CCCCC(CC)COP(=O)(OCC(CC)CCCC)OCC(CC)CCCC (configuration not stated)
inactive: [18] | [12] | [7] | [13] | [16]

CC(C)(C)C(=O)C1C(=O)c2ccccc2C1=O
active: [11] 20.1 µM
inactive: [1] | [3] | [17] | [4] | [12] | [15] | [8] | [13] | [9]

C/C=C1/C(=O)C[C@H]2[C@@H]3CCC4=CC(=O)CC[C@]4(C)[C@H]3CC[C@]12C
active: [1] 39.8 µM | [3] 50.1 µM | [5] 50.1 µM

Cc1c(C(=O)O)c(O)cc2c1C(=O)c1c(O)c([C@H]3O[C@H](CO)[C@@H](O)[C@H](O)[C@H]3O)c(O)c(O)c1C2=O
inactive: [1] | [15] | [6] | [7] | [13]
active: [11] 38.2 µM

CCN(CC)c1ccc(N)cc1
inactive: [8] | [13]

O=Nc1ccc(Nc2ccccc2)cc1
active: [10] 30.8 µM
inactive: [9]

Nc1ccc(N)c(Cl)c1
inactive: [1] | [4] | [18] | [15] | [8] | [13]

S=C(NC1CCCCC1)NC1CCCCC1
inactive: [2] | [3] | [14] | [17] | [5] | [15] | [9]

c1ccc(Nc2cccc3ccccc23)cc1
inactive: [1] | [4]

Cc1cc(=O)oc2cc(O)cc(O)c12
inactive: [1] | [14] | [17] | [5] | [12] | [6] | [7]

Cc1cccnc1
inactive: [11] > 92 µM | [1] | [2] | [3] | [14] | [17] | [4] | [5] | [18] | [12] | [8] | [16]
